According to PubChem BioAssay:
Active and inactive are the calls of the source. Unless noted, no rule for the calls is given here.

Legend:
[1] = anti-His antibody binders, primary screen, artefact control for SMM control protein annotation, biochemical, small-molecule microarray, 635 nm fluorescence (AID 1128); conditions: anti-His Alexa647 antibody binding, higher = more signal;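 also: score merges feature fluorescence with signal-to-noise for each printed compound spot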
[2] = system: Human papillomavirus type 1a E7 protein (residues 1-88); assay: HPV1a E7 small-molecule binders, primary screen, biochemical, small-molecule microarray, residues 1-88, 635 nm (AID 1129); conditions: small-molecule microarray binding, fluorescence 635 nm; higher = more signal
[3] = target: Focal adhesion kinase 1 (Homo sapiens) (UniProt Q05397); assay: small-molecule microarray binders of FAK, primary screen, biochemical, 635/667 nm fluorescence, BSA, DTT (AID 1130); conditions: PTK2 binding, 635 nm fluorescence, higher = more signal;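 also: composite of spot emission at 667 nm and signal to noise over triplicate slides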
[4] = system: Fibrinogen (Alexa647-labelled); assay: fibrinogen binders on compound microarrays, profiling panel, artefact control for SMM control-protein annotation, biochemical, small-molecule microarray, 635/667 nm fluorescence (AID 1131); conditions: fibrinogen-A647 binding fluorescence, higher = more signal;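 also: z-score merges 667 nm fluorescence with per-spot signal-to-noise over triplicate slides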
[5] = target: Follistatin (Homo sapiens) (UniProt P19883); assay: follistatin binders on small-molecule microarrays, primary screen, biochemical, small-molecule microarray, 635/667 nm fluorescence (AID 1132); conditions: FST binding, 635 nm fluorescence, higher = more signal
[6] = target: Fibroblast growth factor 2 (Homo sapiens) (UniProt P09038); assay: FGF2 binders on small-molecule microarrays, primary screen, biochemical, small-molecule microarray, 635/667 nm fluorescence (AID 1133); conditions: small-molecule microarray binding, FGF2, fluorescence 635/667; higher = more signal
[7] = mitochondrial membrane potential change in A549 cells, profiling panel, cell-based, JC-1 fluorescence, basal, 24 h, 100 nL (AID 1138); conditions: higher = more signal;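 also: A549 lung adenocarcinoma cells under basal conditions with no added stimulus; test concentration not given here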
[8] = system: Lefty1; assay: Lefty1 binders on small-molecule microarrays, primary screen, biochemical, small-molecule microarray, 635/667 nm fluorescence (AID 1139); conditions: small-molecule microarray binding, fluorescence 635/667; higher = more signal
[9] = system: wheat germ agglutinin (Triticum aestivum), Alexa647-labelled; assay: wheat germ agglutinin binders on compound microarrays, profiling panel, artefact control for SMM control-protein annotation, biochemical, small-molecule microarray, 635/667 nm fluorescence (AID 1140); conditions: WGA-A647 binding, 635 nm fluorescence, higher = more signal;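 also: score merges 667 nm feature emission with signal to noise over triplicate slides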
[10] = target: Luciferin 4-monooxygenase (Photinus pyralis) (UniProt P08659); assay: firefly luciferase enzyme inhibitors, primary screen, biochemical, luminescence, purified enzyme, 2006 set (AID 1141); conditions: SteadyGlo luminescence, 30 min, higher = more signal, called active from +8 up or from −8 down;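 also: cell-free assay with purified firefly luciferase at 100 ng per well in PBS; test concentration not given here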
[11] = system: Wnt5a (protein binding on small-molecule microarray); assay: Wnt5a binders on small-molecule microarray, primary screen, biophysical, 635/667 nm fluorescence (AID 1142); conditions: 635 nm fluorescence, higher = more signal;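 also: fluorescence read at 667 nm with signal to noise per printed feature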
[12] = cell viability in Huh7 cells, primary screen, cytotoxicity control for HCV replication inhibitor project, CellTiter-Glo luminescence, basal, 48 h (AID 1143); conditions: Huh7 HCV replicon, higher = more signal, called active from +8 up or from −8 down;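 also: Huh7 hepatoma cells carrying a hepatitis C replication reporter with no stimulus; test concentration not given here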
[13] = P. aeruginosa biofilm formation inhibitors, primary screen, PAO1 strain, BacTiter-Glo luminescence, LB-PBS (AID 1144); conditions: 12 h, higher = more signal
[14] = CREB reporter modulators without forskolin, primary screen, cell-based, PC12, CRE-LacZ reporter, unstimulated (AID 1145); conditions: no forskolin, luminescence, 4.5 h, higher = more signal, called active from +8 up or from −8 down
[15] = CREB reporter modulators under forskolin, primary screen, cell-based, PC12, CRE-LacZ reporter, forskolin-stimulated (AID 1146); conditions: luminescence, 4.5 h, higher = more signal, called active from +8 up or from −8 down;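 also: PC12 cells with 6xCRE LacZ reporter stimulated by forskolin 10 µM; beta-galactosidase reporter signal reflecting CREB driven transcription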
[16] = target: Streptavidin (Streptomyces avidinii) (UniProt P22629); assay: streptavidin binders on small-molecule microarray, primary screen, artefact control for SMM compound annotation, biophysical, 635/667 nm fluorescence (AID 1147); conditions: streptavidin binding, higher = more signal;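 also: signal reflects streptavidin binding to arrayed compounds as a control protein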
[17] = small-molecule binders of probe aInhba, primary screen, biochemical, small-molecule microarray, 635/667 nm fluorescence (AID 1148); conditions: higher = more signal;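 also: score merges 667nm spot fluorescence with signal-to-noise for antibody binding to printed compounds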
[18] = target: Torsin-1A (Homo sapiens) (UniProt O14656); assay: torsin A binders from cell lysate, primary screen, small-molecule microarray, wild-type, 635/667 nm (AID 1149); conditions: COS7 hTOR1A-WT lysate, 635 nm fluorescence, higher = more signal
[19] = target: Torsin-1A (Homo sapiens) (UniProt O14656); assay: small-molecule binders of mutant TOR1A in lysate, primary screen, cell lysate, small-molecule microarray, COS7 lysate, 635/667 nm fluorescence (AID 1150); conditions: COS7 hTOR1A mutant lysate, 635 nm fluorescence, higher = more signal;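 also: score pools 667 nm emission and signal to noise measuring lysate protein binding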
[20] = system: Sonic hedgehog protein (Shh); assay: small-molecule binders of Shh protein, primary screen, biochemical, small-molecule microarray, 635/667 nm fluorescence (AID 1151); conditions: small-molecule microarray binding, 635 nm fluorescence; higher = more signal;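 also: Shh protein binding to compounds spotted on small-molecule microarray slides; score combines spot fluorescence intensity with signal-to-noise across triplicate slides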

Sequence of Fibroblast growth factor 2 (Homo sapiens) (P09038 whole entry, looked up): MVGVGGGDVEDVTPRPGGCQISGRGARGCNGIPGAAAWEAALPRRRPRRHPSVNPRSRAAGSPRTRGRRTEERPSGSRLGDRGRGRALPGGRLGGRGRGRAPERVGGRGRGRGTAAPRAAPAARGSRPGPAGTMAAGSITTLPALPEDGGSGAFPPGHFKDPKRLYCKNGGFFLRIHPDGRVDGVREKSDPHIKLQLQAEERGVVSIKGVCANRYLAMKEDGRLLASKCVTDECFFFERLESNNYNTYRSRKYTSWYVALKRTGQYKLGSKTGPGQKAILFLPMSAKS
Sequence of Focal adhesion kinase 1 (Homo sapiens) (Q05397 whole entry, looked up): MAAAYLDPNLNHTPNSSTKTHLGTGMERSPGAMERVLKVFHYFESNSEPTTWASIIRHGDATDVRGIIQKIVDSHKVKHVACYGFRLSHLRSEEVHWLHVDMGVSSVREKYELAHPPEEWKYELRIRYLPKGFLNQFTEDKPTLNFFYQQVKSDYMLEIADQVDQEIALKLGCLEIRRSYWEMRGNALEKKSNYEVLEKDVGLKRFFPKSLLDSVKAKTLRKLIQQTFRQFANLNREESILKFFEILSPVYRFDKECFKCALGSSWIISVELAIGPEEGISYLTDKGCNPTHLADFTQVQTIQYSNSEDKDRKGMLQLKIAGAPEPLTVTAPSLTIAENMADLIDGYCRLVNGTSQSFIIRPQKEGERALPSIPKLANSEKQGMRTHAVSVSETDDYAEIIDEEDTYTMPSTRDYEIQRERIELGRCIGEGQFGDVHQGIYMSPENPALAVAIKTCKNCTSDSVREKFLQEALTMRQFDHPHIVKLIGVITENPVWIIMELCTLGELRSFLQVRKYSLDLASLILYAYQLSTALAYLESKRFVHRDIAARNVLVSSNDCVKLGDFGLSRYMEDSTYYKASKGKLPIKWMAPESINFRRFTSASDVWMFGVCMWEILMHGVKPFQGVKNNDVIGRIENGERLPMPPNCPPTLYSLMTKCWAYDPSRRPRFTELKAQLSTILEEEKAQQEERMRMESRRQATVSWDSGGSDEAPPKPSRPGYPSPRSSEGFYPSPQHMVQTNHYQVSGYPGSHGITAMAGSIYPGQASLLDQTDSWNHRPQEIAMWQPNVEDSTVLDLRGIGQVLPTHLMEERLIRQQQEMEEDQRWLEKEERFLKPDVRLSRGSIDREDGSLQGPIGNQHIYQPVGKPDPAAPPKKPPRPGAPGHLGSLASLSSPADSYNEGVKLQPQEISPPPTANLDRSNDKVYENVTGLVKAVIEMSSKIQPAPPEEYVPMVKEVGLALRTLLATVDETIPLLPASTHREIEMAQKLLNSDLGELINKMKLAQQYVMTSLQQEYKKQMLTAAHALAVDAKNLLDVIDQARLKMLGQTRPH
Sequence of Torsin-1A (Homo sapiens) (O14656 whole entry, looked up): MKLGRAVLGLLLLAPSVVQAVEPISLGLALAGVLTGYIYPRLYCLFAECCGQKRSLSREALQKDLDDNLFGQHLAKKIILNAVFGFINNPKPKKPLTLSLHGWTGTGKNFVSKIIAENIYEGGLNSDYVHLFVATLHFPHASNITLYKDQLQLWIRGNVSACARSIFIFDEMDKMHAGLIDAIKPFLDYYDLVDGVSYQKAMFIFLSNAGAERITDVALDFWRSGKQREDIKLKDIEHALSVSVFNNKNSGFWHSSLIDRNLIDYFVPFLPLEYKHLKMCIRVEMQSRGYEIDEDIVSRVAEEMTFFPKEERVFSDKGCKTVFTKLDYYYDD
Sequence of Streptavidin (Streptomyces avidinii) (P22629 whole entry, looked up): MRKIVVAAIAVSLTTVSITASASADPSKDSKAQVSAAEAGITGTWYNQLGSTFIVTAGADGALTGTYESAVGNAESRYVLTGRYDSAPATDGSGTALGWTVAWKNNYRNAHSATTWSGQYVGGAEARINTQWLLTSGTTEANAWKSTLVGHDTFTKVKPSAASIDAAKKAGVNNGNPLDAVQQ
Sequence of Follistatin (Homo sapiens) (P19883 whole entry, looked up): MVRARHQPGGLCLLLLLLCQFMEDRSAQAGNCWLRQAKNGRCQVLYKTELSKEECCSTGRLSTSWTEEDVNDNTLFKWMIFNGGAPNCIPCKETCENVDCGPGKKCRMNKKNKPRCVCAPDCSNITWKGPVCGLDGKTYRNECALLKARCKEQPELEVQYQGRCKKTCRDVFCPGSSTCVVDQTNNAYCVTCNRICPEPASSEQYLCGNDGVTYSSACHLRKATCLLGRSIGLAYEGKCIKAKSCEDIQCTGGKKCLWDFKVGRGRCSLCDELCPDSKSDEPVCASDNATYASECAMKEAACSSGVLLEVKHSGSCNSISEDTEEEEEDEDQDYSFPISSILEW
Sequence of Luciferin 4-monooxygenase (Photinus pyralis) (P08659 whole entry, looked up): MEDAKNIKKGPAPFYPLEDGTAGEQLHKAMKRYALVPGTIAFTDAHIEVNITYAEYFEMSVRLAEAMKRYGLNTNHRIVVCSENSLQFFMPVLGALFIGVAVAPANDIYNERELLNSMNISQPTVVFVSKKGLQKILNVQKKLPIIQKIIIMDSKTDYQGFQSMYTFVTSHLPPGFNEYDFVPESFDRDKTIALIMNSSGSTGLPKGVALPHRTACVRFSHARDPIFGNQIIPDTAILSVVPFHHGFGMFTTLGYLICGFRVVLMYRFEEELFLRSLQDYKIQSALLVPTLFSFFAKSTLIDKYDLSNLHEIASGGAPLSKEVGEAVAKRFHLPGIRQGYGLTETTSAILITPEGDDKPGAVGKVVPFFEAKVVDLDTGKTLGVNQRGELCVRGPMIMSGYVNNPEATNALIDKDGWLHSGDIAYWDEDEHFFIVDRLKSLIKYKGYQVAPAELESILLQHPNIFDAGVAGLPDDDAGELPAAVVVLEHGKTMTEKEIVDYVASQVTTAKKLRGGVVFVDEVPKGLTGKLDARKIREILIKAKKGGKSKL

CC(=O)OC[C@H]1O[C@H](C#CCCCc2ccccc2)C=C[C@@H]1OC(C)=O
composite z-score [1]: 0.451
composite z-score [2]: 0.242
composite z-score [3]: 0.126
composite z-score [4]: 0.735
composite z-score [5]: 0.47
composite z-score [6]: 0.83
z-score [7]: -0.264
composite z-score [8]: 0.696
composite z-score [9]: 0.353
z-score [10]: -1.65 (inactive)
composite z-score [11]: 0.18
z-score [12]: -2.33 (inactive)
z-score [13]: 0.952 (inactive)
z-score [14]: 0.106 (inactive)
z-score [15]: 1.28 (inactive)
composite z-score [16]: -0.111
composite z-score [17]: 0.322
composite z-score [18]: -0.0078
composite z-score [19]: 0.0804
composite z-score [20]: 1.19

CN1C(=O)C2C=CC(C(O)c3ccc(I)cc3)N(NC(=O)OC(C)(C)C)C2C1=O (stereo not given)
composite z-score [1]: 0.131
composite z-score [2]: 1.25
composite z-score [3]: 0.739
composite z-score [4]: 0.974
composite z-score [5]: 0.669
composite z-score [6]: -0.0956
z-score [7]: -0.317
composite z-score [8]: -0.119
composite z-score [9]: 0.743
z-score [10]: 0.607 (inactive)
composite z-score [11]: 0.0527
z-score [12]: 0.6 (inactive)
z-score [13]: 0.155 (inactive)
z-score [14]: -0.515 (inactive)
z-score [15]: 0.699 (inactive)
composite z-score [16]: 0.323
composite z-score [17]: 0.274
composite z-score [18]: -0.042
composite z-score [19]: 0.447
composite z-score [20]: -0.436

NC(=O)NCC#Cc1ccc2c(c1)[C@]1(C(=O)N2)[C@H](c2ccc(O)cc2)N2[C@H](c3ccccc3)[C@H](c3ccccc3)OC(=O)[C@H]2[C@@H]1C(=O)N1CCCCCCC1
composite z-score [1]: 0.687
composite z-score [2]: 0.564
composite z-score [3]: -0.222
composite z-score [4]: 0.161
composite z-score [5]: 1.34
composite z-score [6]: 0.25
z-score [7]: 0.296
composite z-score [8]: 1.02
composite z-score [9]: 0.604
z-score [10]: 0.363 (inactive)
composite z-score [11]: 0.2
z-score [12]: -0.502 (inactive)
z-score [13]: -0.75 (inactive)
z-score [14]: -0.231 (inactive)
z-score [15]: -0.674 (inactive)
composite z-score [16]: 0.393
composite z-score [17]: 1.23
composite z-score [18]: -0.067
composite z-score [19]: 0.609
composite z-score [20]: 1.06

C[C@@H]1CC[C@H]2C(=O)O[C@H](COc3ccc(C(C)(C)C)cc3)CN2[C@H]1c1ccc(Br)cc1
composite z-score [1]: 2.99
composite z-score [2]: -0.701
composite z-score [3]: -0.0482
composite z-score [4]: 0.54
composite z-score [5]: -0.123
composite z-score [6]: 0.0203
z-score [7]: 1.87
composite z-score [8]: 0.0924
composite z-score [9]: 0.148
z-score [10]: -1.36 (inactive)
composite z-score [11]: -0.131
z-score [12]: -0.443 (inactive)
z-score [13]: -0.301 (inactive)
z-score [14]: 0.262 (inactive)
z-score [15]: 0.203 (inactive)
composite z-score [16]: 0.102
composite z-score [17]: -0.17
composite z-score [18]: -0.175
composite z-score [19]: -0.142
composite z-score [20]: 0.348

COC(=O)[C@H](C)NC(=O)CCC1CC(OC(=O)NCc2cccc3ccccc23)CC2(CCCC(COC(=O)NCCc3ccc(Cl)cc3)O2)O1 (stereo not given in full)
composite z-score [1]: 0.591
composite z-score [2]: 1.06
composite z-score [3]: 0.178
composite z-score [4]: 0.228
composite z-score [5]: 0.225
composite z-score [6]: 0.212
z-score [7]: 0.179
composite z-score [8]: 1.03
composite z-score [9]: 0.411
z-score [10]: 0.632 (inactive)
composite z-score [11]: -0.173
z-score [12]: -0.006 (inactive)
z-score [13]: -0.494 (inactive)
z-score [14]: 0.2 (inactive)
z-score [15]: 0.45 (inactive)
composite z-score [16]: 0.558
composite z-score [17]: -0.152
composite z-score [18]: 0.405
composite z-score [19]: 0.353
composite z-score [20]: 0.569

CO[C@@H]1COC(=O)CC=C[C@@H](C)[C@@H]2C=C[C@@H](O)[C@@H](COC(=O)CC=C[C@H]1C)O2
composite z-score [1]: 0.235
composite z-score [2]: -0.912
composite z-score [3]: -0.0662
composite z-score [4]: -1.24
composite z-score [5]: 1.33
composite z-score [6]: 1.1
z-score [7]: -0.443
composite z-score [8]: 1.47
composite z-score [9]: -0.38
z-score [10]: -2.29 (inactive)
composite z-score [11]: -0.141
z-score [12]: -0.972 (inactive)
z-score [13]: -0.492 (inactive)
z-score [14]: 0.343 (inactive)
z-score [15]: 0.427 (inactive)
composite z-score [16]: -0.0469
composite z-score [17]: -0.21
composite z-score [18]: 0.666
composite z-score [19]: 0.244
composite z-score [20]: 2.18

CN(C)C(=O)[C@@]1(Cc2ccccc2)N=C(c2ccc(OCCCO)cc2)O[C@H]1c1ccccc1CN=[N+]=[N-]
composite z-score [1]: 3.27
composite z-score [2]: 1.25
composite z-score [3]: 0.254
composite z-score [4]: 1.02
composite z-score [5]: 1.37
composite z-score [6]: 1.18
z-score [7]: 1.97
composite z-score [8]: 0.485
composite z-score [9]: 1.25
z-score [10]: -0.088 (inactive)
composite z-score [11]: 1.45
z-score [12]: -2.26 (inactive)
z-score [13]: 0.456 (inactive)
z-score [14]: 0.974 (inactive)
z-score [15]: -0.55 (inactive)
composite z-score [16]: 1.5
composite z-score [17]: 0.696
composite z-score [18]: 0.526
composite z-score [19]: 1.79
composite z-score [20]: -0.122

CN(C)CCCNC(=O)[C@@H]1c2ccccc2C(=O)N(Cc2cc(F)cc(C(F)(F)F)c2)[C@H]1c1ccc(CO)cc1
composite z-score [1]: 0.77
composite z-score [2]: 1.07
composite z-score [3]: -0.0288
composite z-score [4]: 0.216
composite z-score [5]: 1.28
composite z-score [6]: 0.309
z-score [7]: -0.00183
composite z-score [8]: -0.271
composite z-score [9]: 0.039
z-score [10]: 0.0764 (inactive)
composite z-score [11]: 0.095
z-score [12]: -1.77 (inactive)
z-score [13]: -0.101 (inactive)
z-score [14]: 0.351 (inactive)
z-score [15]: 0.159 (inactive)
composite z-score [16]: -0.621
composite z-score [17]: -0.0849
composite z-score [18]: 0.65
composite z-score [19]: -0.348
composite z-score [20]: 0.388

C[C@H](c1ccccc1)N1C(=O)[C@H]2[C@H]3[C@H](O)[C@H](O)CC(=O)[C@@H]3CC[C@H]2C1=O
composite z-score [1]: 0.62
composite z-score [2]: -0.0909
composite z-score [3]: 0.0546
composite z-score [4]: 0.436
composite z-score [5]: 0.469
composite z-score [6]: 0.51
z-score [7]: 0.47
composite z-score [8]: 0.515
composite z-score [9]: 0.286
z-score [10]: 0.569 (inactive)
composite z-score [11]: 0.507
z-score [12]: -1.37 (inactive)
z-score [13]: 0.00143 (inactive)
z-score [14]: -0.885 (inactive)
z-score [15]: -0.997 (inactive)
composite z-score [16]: 0.239
composite z-score [17]: -0.0059
composite z-score [18]: 0.458
composite z-score [19]: 0.208
composite z-score [20]: 0.694

Cc1ccc(S(=O)(=O)N[C@@H]2COC(=O)[C@H](C)COC(=O)CC=C[C@H]2C)cc1
composite z-score [1]: -0.419
composite z-score [2]: -0.0268
composite z-score [3]: -0.232
composite z-score [4]: -0.305
composite z-score [5]: 1.35
composite z-score [6]: 0.98
z-score [7]: 0.26
composite z-score [8]: 1.38
composite z-score [9]: -0.277
z-score [10]: -0.181 (inactive)
composite z-score [11]: 0.0114
z-score [12]: 0.405 (inactive)
z-score [13]: 0.317 (inactive)
z-score [14]: 0.0676 (inactive)
z-score [15]: -0.262 (inactive)
composite z-score [16]: 0.134
composite z-score [17]: -0.224
composite z-score [18]: 1.06
composite z-score [19]: 0.615
composite z-score [20]: 1.91
